The list is not random: actives were taken first. Their share in the collection is about 17%.
HT1080 IDH1KD tx = kills HT-1080 cells with IDH1 knockdown. HT-1080 IDH1 knockdown viability, ATP luminescence, 48 h. Potency, µM (doses to about 46.1 µM), for inactives: top-dose activity, negative = toxicity, hits mostly cytotoxic. hit rate 2% among 360,000. AID 686971;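 further: 0% = DMSO wells and -100% = cell-free medium wells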
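Using the IDH1-knockdown HT-1080 line run in the same batch and compound series as the NT line, viability after 48 h at 37 °C was determined by CellTiter-Glo luminescence and expressed as % activity.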
HT1080NT lethal = kills 2HG-producing HT-1080-NT fibrosarcoma cells; Potency, µM (doses to about 46.1 µM), without a hit: top-dose activity, negative = less viability, usual class: cytotoxic; HT-1080-NT fibrosarcoma viability, CellTiter-Glo ATP luminescence, 48 h; hit rate 1.6% among 360,000;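 further: NT is the 2HG producing partner of a matched IDH1 knockdown line; 0% = DMSO-treated cells and -100% = media-only wells without cells; nearly all actives have a fitted effect of over 55% in size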
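Read-out is CellTiter-Glo luminescence after 10 minutes at room temperature, following 48 hours' compound treatment of HT-1080-NT cells (750 cells/well, RPMI, 5% FBS, 37 degrees C).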
TGFb SMAD3 inh = blocks TGF-b signaling; HepG2 CAGA-GFP TGF-b/SMAD3 reporter, GFP fluorescence, 18 h; TGF-beta stimulated, 500 pg/mL final; Potency, µM (top dose mostly 46.1 µM), inactives show at the highest dose activity, negative = inhibition, usual class: inhibitors; hit rate 1.2% among 410,000; AID 588855; further: on the % scale 0 is the no-effect control and ±100 the full control effect; nearly all actives have a fitted effect of over 65% in size
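Inhibition was scored as loss of TGF-beta-induced (500 pg/mL final, 18 hours, 37 degrees C) GFP in HEPG2 cells carrying a CAGA-GFP reporter, in DMEM with 1% FBS. Well GFP was summed per cell; Activity was normalised to unstimulated and stimulated DMSO wells, then concentration-response fitting.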
TDP1 cell CPT = DT40-hTDP1 cell growth loss with CPT; chicken DT40 Tdp1-/-;hTDP1 cells + 20 nM CPT, ATP luminescence, 48 h; Potency, µM (highest dose often 46.2 µM), inactives show top-dose activity change, negative = growth inhibition, usual class: inhibitors; hit rate 12% among 420,000; AID 686979; further: on the % scale 0 is the no-effect control and ±100 the full control effect; nearly all actives have a fitted effect of over 55% in size
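Chicken DT40 Tdp1-/- cells complemented with human TDP1, 400 cells/well, exposed to compounds plus 20 nM camptothecin for at least 48 h at 37 C; viability read as ATP content by CellTiter-Glo luminescence.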
HepG2 tox = HepG2 cytotoxicity, counter-screen for TGF-b inhibitors; hit rate 0.76% among 410,000; AID 588856; Potency, µM (titrated, usually from 46.1 µM), for inactives: top-dose activity change, negative = cytotoxicity, usual class: cytotoxic; HepG2 CAGA-GFP viability, ATP luminescence, 18 h
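HepG2 CAGA-GFP cells (1000/well, DMEM with 1% FBS) received compound, then TGF-beta at 500 pg/mL final, and were incubated 18 hours at 37 degrees C. Viability was read by CellTiter-Glo luminescence. Media-only wells were set as complete cell-killing and DMSO as no toxicity.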
DT40 TDP1 no CPT = qHTS for Inhibitors of human tyrosyl-DNA phosphodiesterase 1 (TDP1): qHTS in cells in absence of CPT; DT40 Tdp1-/- hTDP1 cells, no CPT, ATP luminescence, 48 h; Potency, µM (series often up to 46.2 µM), for inactives: at the top dose activity change, negative = growth inhibition, usual class: inhibitors; hit rate 15% among 420,000; AID 686978, 2013; further: on the % scale 0 is the no-effect control and ±100 the full control effect; nearly all actives have a fitted effect of over 55% in size
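Growth of hTDP1-complemented DT40 Tdp1-knockout cells is measured by ATP luminescence after at least 48 hr compound exposure at 37 °C, with DMSO substituting for the 20 nM CPT used in the parallel screen.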
* marks the source's active call; other numbers are inactive results; ? = inconclusive; . = no result shown; [ ] = remark or other dose. The call rests on the fitted dose curve; in most records, active means well fitted curve in the direction sought with a large enough effect; inconclusive means small, poorly fitted or top-dose-only effect, or another doubt; inactive means no such curve, though single readings can be large; an effect the other way counts as inactive or inconclusive. Potency means the concentration at half of the fitted maximal effect.

SMILES	HT1080 IDH1KD tx	HT1080NT lethal	TGFb SMAD3 inh	TDP1 cell CPT	HepG2 tox	DT40 TDP1 no CPT
O=C(CCl)N(O)c1ccc(C=Cc2ccccc2)cc1	-20.7%	-3.2%	?	0.13µM*	-70.6%	0.206µM*
O=C(Nc1cccc(/C=C/c2nc3ccccc3c(=O)[nH]2)c1)c1ccccc1Cl	?	?	-8.0%	16.4µM*	-6.7%	14.6µM*
CC(C)C(=O)NC(Nc1cccc2cccnc12)C(Cl)(Cl)Cl (configuration not stated)	-3.0%	-13.9%	-22.4%	14.6µM*	-38.3%	13µM*
COc1ccccc1C(=O)C1CCCN(C(=O)c2snnc2C)C1 (configuration not stated)	7.9%	0.0%	3.6%	?	-1.9%	-14.8%
CCCCC(=O)NC(=S)NNS(=O)(=O)c1ccccc1	12.1%	11.3%	7.1%	-27.4%	-2.1%	-20.7%
CCOC(=O)c1nnn(-c2ccccc2)c1C	-8.1%	-6.3%	6.3%	-4.3%	-15.2%	-11.3%
Cc1cccc(C(=O)Nc2cccc(S(=O)(=O)NCc3ccco3)c2)c1	-3.1%	7.3%	0.0%	?	-24.3%	?
O=C(Nc1cccnc1)c1ccc2ccccc2c1O	-0.3%	-1.7%	10.0%	-17.6%	3.6%	13µM*
O=C(Nc1nccs1)c1ccc(COc2ccc(F)cc2)o1	2.2%	0.8%	-2.3%	-17.9%	-19.3%	-2.6%
Cc1ccc(C(=O)Nc2sc3c(c2C(=O)O)CCCCC3)o1	18.4µM*	20.6µM*	-7.3%	?	-62.4%	14.6µM*
N#CCCN(C(=O)COC(=O)c1cc(=O)c2ccccc2o1)c1ccccc1	9.5%	0.0%	-9.2%	-4.1%	-2.7%	-5.7%
CCNS(=O)(=O)c1ccc2c(c1)NCC2	20.9%	23.1%	-16.3%	1.1%	-6.2%	8.9%
CCOc1cc(C=NNC(=O)N(c2ccccc2)c2ccccc2)ccc1O	?	?	34.1%	29.1µM*	-14.3%	16.4µM*
Cc1ccc(C(=O)N/N=C\c2ccccn2)cn1	-4.8%	-11.5%	8.8%	-2.6%	-21.4%	-15.5%
CCNC(=S)SCCOc1ccccc1C	-2.7%	-9.4%	-12.7%	-24.2%	-17.0%	?
O=C(NCc1ccccc1Cl)c1ccc(NC(=O)N2CCCCc3ccccc32)cc1	.	.	-8.3%	-3.5%	-13.3%	-8.9%
Cc1ccccc1Nc1nc(-c2sc(NC(=O)c3ccco3)nc2C)cs1	-8.0%	-1.3%	-5.6%	?	-29.1%	?
O=c1oc2ccccc2c(N2CCC(c3ccccc3)CC2)c1[N+](=O)[O-]	8.8%	15.3%	0.0%	-22.3%	3.1%	?
O=C(CCSCc1ccccc1F)N1CCN(c2ccc(F)cc2)CC1	.	.	?	?	-34.4%	25.9µM*
Cc1ccc(-c2csc(NC(=O)c3c(C)noc3C)n2)cc1	0.2%	-4.4%[9.24 µM]	?	?	-42.8%	9.2µM*
O=C(Nc1ccc(N2CCN(C(=O)c3ccc(Cl)cc3)CC2)cc1)c1ccc2c(c1)OCCO2	-19.1%	?	?	13µM*	-5.8%	23.1µM*
C=CCc1ccc(OCCOc2cccc3cccnc23)c(OC)c1	-1.1%	-0.6%	-4.1%	?	-2.6%	?
CC1(C(=O)NCc2cccc3ccccc23)CCN1Cc1ccc(OC(F)(F)F)cc1 (configuration not stated)	?	?	?	?	-112.1%	?
CC1CCCC(NC(=O)C2CCCN2S(=O)(=O)c2cccc3nsnc23)C1C (configuration not stated)	2.9%	0.0%	10.0%	?	16.3%	14.6µM*
Cn1c(=O)c2c(nc(N3CCOCC3)n2C/C=C/c2ccccc2)n(C)c1=O	-1.6%	-24.5%	-18.5%	?	3.1%	?
SMILES	HT1080 IDH1KD tx	HT1080NT lethal	TGFb SMAD3 inh	TDP1 cell CPT	HepG2 tox	DT40 TDP1 no CPT
O=C(COc1ccccc1)NCCc1csc(-c2ccc(Cl)cc2)n1	.	.	11.2µM*	?	-73.2%	?
Cn1c(SCCOc2ccccc2F)nc2ccccc2c1=O	-5.8%	-12.0%	-29.1%	18.4µM*	-8.5%	16.4µM*
CN(C)CCCn1c2c(c(SCC(=O)Nc3ccc4c(c3)OCCO4)nc1=O)CCC2	-9.3%	-5.8%	-4.4%	-23.6%	-16.6%	?
O=C(CCC(=O)N1CCN(c2ccccc2F)CC1)N1CCN(c2ccccc2)CC1	2.8%	4.1%	-25.5%	?	1.3%	-28.9%
Cc1ccc(Cc2nnc(SCC(=O)Nc3c(C)cccc3C)[nH]c2=O)cc1	-1.0%	0.3%	1.3%	?	0.1%	6.51µM*
COc1cc(C(=O)NCCc2csc(-c3ccc(Cl)cc3)n2)cc(OC)c1OC	.	.	-13.9%	?	8.4%	20.6µM*
COCCCn1cc(CN2CC(N3CCCCC3)CS2(=O)=O)nn1 (configuration not stated)	0.5%	21.1%	.	0.9%	.	0.4%
CSc1ccc(/C=C/C(=O)OCC(=O)c2ccc[nH]2)cc1	8.8%	2.9%	5.5%	-19.1%	9.7%	-3.7%
COc1ccc(-c2cc(C(C)=O)c(C)n2CCC(=O)Nc2cc(Cl)ccc2C)cc1	.	.	-24.0%	20.6µM*	-18.9%	18.4µM*
CC1(C)CC(=O)C(C(O)c2ccccc2)C(C)(C)N1 (configuration not stated)	-1.0%	-10.6%	33.6%	-3.2%	24.7%	7.8%
CNS(=O)(=O)c1ccc(C(=O)NCC(=O)NC(C)c2cccs2)cc1 (configuration not stated)	2.1%	-2.1%	13.1%	-11.3%	-2.6%	19.8%
Cc1c(C(=O)OCC(=O)NCCc2ccc(S(N)(=O)=O)cc2)oc2ccccc12	1.2%	-16.8%	-8.3%	-12.6%	13.1%	-19.8%
O=C1N[C@H](Cc2ccccc2)COC(=O)[C@H](Cc2ccc(F)cc2)CC/C=C/C[C@H]1CC(=O)N(CCO)Cc1ccccc1	-24.0%	-22.0%	?	?	-0.6%	23.1µM*
Cn1cc(S(=O)(=O)N2CCCCCC2)cc1C(=O)N1CCN(c2cccc(Cl)c2)CC1	.	.	?	14.6µM*	-17.1%	?

Screening data deposited in PubChem by National Center for Advancing Translational Sciences (NCATS).
